Source: PMC5892938, “SARNAclust: Semi-automatic detection of RNA protein binding motifs from immunoprecipitation data”
In all, about 11,000 sequences were measured (“log2 fold change”: median about 0.00022, highest 2% from about 0.34 on). This is one part of the list.

molecular target: GST-SBP-SLBP (stem-loop binding protein) (Homo sapiens, UniProt Q14493 1-270); assay: targeted RNA Bind-n-Seq; RBNS binding buffer: 25 mM Tris pH 7.5, 150 mM KCl, 3 mM MgCl2, 0.1% Tween, 0.5 mg/mL BSA, 1 mM DTT; 27 nM protein, 750 pM RNA pool; temperature not stated; high values mean tight binding; settings: protein: recombinant; tags: N-terminal GST and SBP (pGEX6P1-SBP); structured_RNA
In short: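 The GST-SBP-tagged protein was expressed in Rosetta(DE3) pLysS E. coli, glutathione-purified and incubated at 27 nM with 750 pM of a designed, T7-transcribed RNA oligo pool in RBNS binding buffer. Bound RNA was reverse transcribed with a 10-nucleotide barcoded primer, PCR-amplified and sequenced on a MiSeq with 200-cycle paired-end reads. Reads were joined with FLASH, aligned with HISAT2 and collapsed by barcode. The binding signal is the DEseq log2 fold change of read counts per sequence.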

Sequence | binding signal
GGUCACGUCUCAAUCAACUCCCAAAGGUUUUUUUAAGAGCCACCCAUCAACAGCUCGCAGUCAAG | 0.54 ± 0.157 log2 fold change
GGUCACGUCUCAAUCAACUCCCAAAGGUUUUUUUUAGAACCACCCAUCAACAGCUCGCAGUCAAG | 0.338 ± 0.169 log2 fold change
GGUCACGUCUCAAUCAACUCCCAAAGGCUUUUCUUAGAGCCACCCAUCAACAGCUCGCAGUCAAG | 0.496 ± 0.164 log2 fold change
GGUCACGUCUCAAUCAACUCCCAAAGGUUUUUCUCAGAACCACCCAUCAACAGCUCGCAGUCAAG | 0.402 ± 0.178 log2 fold change
GGUCACGUCUCAAUCAACUCCCAAAGGUUUUUUUUAGAGCCACCCAUCAACAGCUCGCAGUCAAG | 0.324 ± 0.158 log2 fold change
GGUCACGUCUCAAUCAACUCUAGUCCAGGAGUUUUCUCCUGUUAAUUCAACAGCUCGCAGUCAAG | 0.331 ± 0.217 log2 fold change
GGUCACGUCUCAAUCAACUCAAUCCCAGGAGUUUUCUCCUGUAAAGUCAACAGCUCGCAGUCAAG | 0.317 ± 0.231 log2 fold change
GGUCACGUCUCAAUCAACUCAUUCCCAGGAGUUUACUCCUGCUAACUCAACAGCUCGCAGUCAAG | 0.364 ± 0.234 log2 fold change
GGUCACGUCUCAAUCAACUCUAUCCCAGGAGUUUACUCCUGUUUUCUCAACAGCUCGCAGUCAAG | 0.399 ± 0.223 log2 fold change
GGUCACGUCUCAAUCAACUCAUCCCCAGGAGUUUACUCCUGUUUAGUCAACAGCUCGCAGUCAAG | 0.458 ± 0.228 log2 fold change
GGUCACGUCUCAAUCAACUCAAUCCCAGGAGUUUCCUCCUGCUAACUCAACAGCUCGCAGUCAAG | 0.303 ± 0.231 log2 fold change
GGUCACGUCUCAAUCAACUCAUCCUCAGGAGUUUCCUCCUGUUAAGUCAACAGCUCGCAGUCAAG | 0.328 ± 0.204 log2 fold change
GGUCACGUCUCAAUCAACUCAUCGUCAGGAGUUUACUCCUGCUAACUCAACAGCUCGCAGUCAAG | 0.304 ± 0.246 log2 fold change
GGUCACGUCUCAAUCAACUCUAUCCCAGGAGUUUCCUCCUGCAUACUCAACAGCUCGCAGUCAAG | 0.312 ± 0.201 log2 fold change
GGUCACGUCUCAAUCAACUCUUUCCCAGGAGUUUUCUCCUGUUAUGUCAACAGCUCGCAGUCAAG | 0.376 ± 0.182 log2 fold change
GGUCACGUCUCAAUCAACUCAGUCUCAGGAGUUUACUCCUGCUUAUUCAACAGCUCGCAGUCAAG | 0.314 ± 0.242 log2 fold change
GGUCACGUCUCAAUCAACUCAUCUUCAGGAGUUUACUCCUGCUUAGUCAACAGCUCGCAGUCAAG | 0.342 ± 0.198 log2 fold change
GGUCACGUCUCAAUCAACUCAUCCUCAGGAGUUUACUCCUGCUUACUCAACAGCUCGCAGUCAAG | 0.315 ± 0.216 log2 fold change
GGUCACGUCUCAAUCAACUCUUCGUCCAGGGAAACCCCUGGUUUUCUCAACAGCUCGCAGUCAAG | 0.36 ± 0.292 log2 fold change
GGUCACGUCUCAAUCAACUCUUCCUCCAGGGAAAACCCUGGUAAACUCAACAGCUCGCAGUCAAG | 0.339 ± 0.267 log2 fold change
GGUCACGUCUCAAUCAACUCUUCCUCCAGGGAAACCCCUGGUUAACUCAACAGCUCGCAGUCAAG | 0.443 ± 0.293 log2 fold change
GGUCACGUCUCAAUCAACUCAAUCUCCAGGGAAACCCCUGGUAAACUCAACAGCUCGCAGUCAAG | 0.353 ± 0.274 log2 fold change
GGUCACGUCUCAAUCAACUCUUCGCCCAGGGAAACCCCUGGUAAUCUCAACAGCUCGCAGUCAAG | 0.384 ± 0.343 log2 fold change
GGUCACGUCUCAAUCAACUCUUCGUCCAGGGAAAACCCUGGUUUUCUCAACAGCUCGCAGUCAAG | 0.335 ± 0.277 log2 fold change

Sequence | binding signal
GGUCACGUCUCAAUCAACUCAGUCCCCAGGGAAACCCCUGGUAUUUUCAACAGCUCGCAGUCAAG | 0.335 ± 0.368 log2 fold change
GGUCACGUCUCAAUCAACUCUACUUCCAGGGAAAACCCUGGCAAACUCAACAGCUCGCAGUCAAG | 0.31 ± 0.258 log2 fold change
GGUCACGUCUCAAUCAACUCAGUCUCCAGGGAAACCCCUGGUUUAUUCAACAGCUCGCAGUCAAG | 0.458 ± 0.335 log2 fold change
GGUCACGUCUCAAUCAACUCAGUUUCCAGGGAAAUCCCUGGUUUAUUCAACAGCUCGCAGUCAAG | 0.33 ± 0.289 log2 fold change
GGUCACGUCUCAAUCAACUCUUCUUCCAGGGAAAACCCUGGCAAACUCAACAGCUCGCAGUCAAG | 0.378 ± 0.272 log2 fold change
GGUCACGUCUCAAUCAACUCUUCUUCCAGGGAAACCCCUGGUAAUCUCAACAGCUCGCAGUCAAG | 0.352 ± 0.266 log2 fold change
GGUCACGUCUCAAUCAACUCAGUCCCCAGGGAAAACCCUGGUUUUUUCAACAGCUCGCAGUCAAG | 0.518 ± 0.357 log2 fold change
GGUCACGUCUCAAUCAACUCUAAGGAGGGGGGGAAAACCCCUUUACCCUCAUCAUCAACAGCUCGCAGUCAAG | 0.486 ± 0.425 log2 fold change
GGUCACGUCUCAAUCAACUCUCAGGAGGGGGGGAAAACCCCUUUACCCUCAUCGUCAACAGCUCGCAGUCAAG | 0.309 ± 0.421 log2 fold change
GGUCACGUCUCAAUCAACUCUAAGGAGGGGGGGAAAACCCCUUUACCCUCACACUCAACAGCUCGCAGUCAAG | 0.396 ± 0.454 log2 fold change
GGUCACGUCUCAAUCAACUCAACUGAGGGGGGGAAAACCCCUUUACCCUCCAAAUCAACAGCUCGCAGUCAAG | 0.448 ± 0.446 log2 fold change
GGUCACGUCUCAAUCAACUCAACUGAGGGGGGGAAAACCCCUUUACCCUCCACAUCAACAGCUCGCAGUCAAG | 0.388 ± 0.423 log2 fold change
GGUCACGUCUCAAUCAACUCUCCAGAGGGGGGGAAAACCCCUUUACCCUCAACAUCAACAGCUCGCAGUCAAG | 0.304 ± 0.431 log2 fold change
GGUCACGUCUCAAUCAACUCCCAAGAGGGGGGGAAAACCCCUUUACCCUCGUAAUCAACAGCUCGCAGUCAAG | 0.444 ± 0.442 log2 fold change
GGUCACGUCUCAAUCAACUCAAUAGAGGGGGGGAAAACCCCUUUACCCUCCCAAUCAACAGCUCGCAGUCAAG | 0.325 ± 0.459 log2 fold change
GGUCACGUCUCAAUCAACUCCCAAGAGGGGGGGAAAACCCCUUUACCCUCACUCUCAACAGCUCGCAGUCAAG | 0.558 ± 0.444 log2 fold change
GGUCACGUCUCAAUCAACUCUCACGAGGGGGGGAAAACCCCUUUACCCUCAAAUUCAACAGCUCGCAGUCAAG | 0.315 ± 0.408 log2 fold change
GGUCACGUCUCAAUCAACUCUUACGAGGGGGGGAAAACCCCUUUACCCUCAAAUUCAACAGCUCGCAGUCAAG | 0.37 ± 0.399 log2 fold change
GGUCACGUCUCAAUCAACUCUUACGAGGGGGGGAAAACCCCUUUGCCCUCAACAUCAACAGCUCGCAGUCAAG | 0.326 ± 0.377 log2 fold change
GGUCACGUCUCAAUCAACUCUUACGAGGGGGGGAAAACCCCUUUGCCCUCAAAUUCAACAGCUCGCAGUCAAG | 0.347 ± 0.395 log2 fold change
GGUCACGUCUCAAUCAACUCUUCAGAGGGGGGGAAAACCCCUUUACCCUCCUAAUCAACAGCUCGCAGUCAAG | 0.368 ± 0.433 log2 fold change
GGUCACGUCUCAAUCAACUCUUCAGAGGGGGGGAAAACCCCUUUACCCUCCGUUUCAACAGCUCGCAGUCAAG | 0.44 ± 0.434 log2 fold change
GGUCACGUCUCAAUCAACUCGUUUUCAGGAGUUUACUCCUGCUUAUUCAACAGCUCGCAGUCAAG | 0.329 ± 0.222 log2 fold change
